For 15 compounds, outcome and AC50 results are on record in PubChem BioAssay (EPA / NIEHS).

Read-out in assay [1]: Epidermal growth factor receptor (EGFR), EGFR (gene 1956)
In words: BSK_BE3C_EGFR: BioMAP Diversity Plus: BE3C Assay for Epidermal growth factor receptor (EGFR) Biomarker Activity (AID 2284281). Particulars: primary human bronchial epithelial cells. Put shortly: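 Human primary bronchial epithelial cells (BE3C system) dosed with chemicals; EGFR measured by ELISA at 24 h, fitted in the positive direction relative to DMSO. Cytotoxicity tracked in parallel cultures by SRB total-protein staining.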

Read-out in assay [2]: KRT18 (gene 3875)
In words: BSK_BE3C_Keratin818: BioMAP Diversity Plus: BE3C Assay for Keratin 818 Biomarker Activity (AID 2284282). Particulars: primary human bronchial epithelial cells. The essentials: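 Chemicals are added to human lung bronchial epithelial primary cells (BE3C system) and incubated 24 h. Keratin 8/18 is then measured by ELISA, with parallel SRB total-protein staining gauging overt cytotoxicity.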

Read-out in assay [3]: Matrix Metallopeptidase 9 (MMP9), MMP9 (gene 4318)
In words: BSK_BE3C_MMP9: BioMAP Diversity Plus: BE3C Assay for Matrix Metallopeptidase 9 (MMP9) Biomarker Activity (AID 2284283). As to conditions: primary human bronchial epithelial cells. Put shortly: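 MMP9 is measured by ELISA after a 24 h compound exposure of primary human bronchial epithelial cultures. Parallel SRB staining gives overt cytotoxicity. Values fitted in the positive direction against DMSO.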

Read-out in assay [4]: Plasminogen activator inhibitor-1 (PAI1), SERPINE1 (gene 5054)
In words: BSK_CASM3C_PAI1: BioMAP Diversity Plus: CASM3C Assay for Plasminogen activator inhibitor-1 (PAI1) Biomarker Activity (AID 2284284).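 Note: PAI-1 protein level measured by ELISA 24 h after dosing.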 Particulars: primary human coronary artery smooth muscle cells.

Read-out in assay [5]: Monocyte Chemoattractant Protein-1 (MCP1), CCL2 (gene 6347)
In words: BSK_hDFCGF_MCP1: BioMAP Diversity Plus: hDFCGF Assay for Monocyte Chemoattractant Protein-1 (MCP1) Biomarker Activity (AID 2284285). Particulars: primary human foreskin fibroblasts. The essentials: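 Human foreskin fibroblasts (hDFCGF system) were exposed to compound and secreted MCP-1 was measured by ELISA after 24 hours. Activity was fitted relative to DMSO. Cytotoxicity was checked by SRB total-protein staining in parallel cultures.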

Read-out in assay [6]: Vascular cell adhesion molecule 1 (VCAM1), VCAM1 (gene 7412)
In words: BSK_IMphg_VCAM1: BioMAP Diversity Plus: IMphg Assay for Vascular cell adhesion molecule 1 (VCAM1) Biomarker Activity (AID 2284286). Particulars: primary human endothelial cells with macrophages. Put shortly: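 Human venular endothelial cells co-cultured with macrophages; VCAM-1 quantified by ELISA 24 h after dosing, fitted in the positive direction against DMSO. Cytotoxicity was checked in parallel cultures by SRB total-protein staining (0.1% SRB after 10% TCA fixation, 560 nm).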

Read-out in assay [7]: Intercellular Adhesion Molecule 1 (ICAM1), ICAM1 (gene 3383)
In words: BSK_hDFCGF_ICAM1: BioMAP Diversity Plus: hDFCGF Assay for Intercellular Adhesion Molecule 1 (ICAM1) Biomarker Activity (AID 2284287). As to conditions: primary human foreskin fibroblasts. The essentials: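 Primary human foreskin fibroblasts (hDFCGF system) dosed with chemical; ICAM-1 quantified by ELISA at 24 h relative to DMSO. Parallel SRB total-protein staining to assess overt cytotoxicity.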

Read-out in assay [8]: CD40, CD40 (gene 958)
In words: BSK_IMphg_CD40: BioMAP Diversity Plus: IMphg Assay for CD40 Biomarker Activity (AID 2284288). As to conditions: primary human endothelial cells with macrophages. Put shortly: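 Venular endothelial cells co-cultured with macrophages (human primary), CD40 measured by ELISA 24 h after dosing. Positive-direction fit vs DMSO baseline; cytotoxicity tracked by SRB total-protein staining in parallel cultures.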

Read-out in assay [9]: TIMP metallopeptidase inhibitor 2 (TIMP2), TIMP2 (gene 7077)
In words: BSK_hDFCGF_TIMP2: BioMAP Diversity Plus: hDFCGF Assay for TIMP metallopeptidase inhibitor 2 (TIMP2) Biomarker Activity (AID 2284289). Particulars: primary human foreskin fibroblasts. Put shortly:
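Primary human foreskin fibroblasts in the hDFCGF system, dosed for 24 h; TIMP-2 level measured by ELISA, fitted in the positive direction against DMSO; cytotoxicity checked in parallel by sulforhodamine B total protein staining.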

Read-out in assay [10]: Interleukin-1 alpha (IL1a), IL1A (gene 3552)
In words: BSK_IMphg_IL1a: BioMAP Diversity Plus: IMphg Assay for Interleukin-1 alpha (IL1a) Biomarker Activity (AID 2284290). As to conditions: primary human endothelial cells with macrophages. Put shortly:
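Human venular endothelial cells co-cultured with macrophages, IMphg system. IL-1α is measured by ELISA 24 h after dosing and fitted in the positive direction against DMSO. Cytotoxicity is assessed by SRB staining of parallel cultures.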

Values joined by “and” are separate entries in the source; they are usually repeats but may differ in a detail not shown here. Equal values may be shown once. A structure can be active in one record and inactive in another. Active and inactive are the calls of the source. Rule for the calls: active = hit-call score of the fitted dose curve at least 0.9, where 1 is the maximum; inactive = score below 0.9.

In the case of `O=C(O)C(F)(F)OC(F)(F)C(F)(F)OC(F)(F)F`, the outcome in assay [1], in assay [2], in [3], in [4], in assay [5] and in assay [6] was inactive. For the same compound, the result in assay [7], in assay [8], in assay [9] and in assay [10] was inactive.

In the case of `O=C(O)C(F)(OC(F)(F)C(F)(F)C(F)(F)F)C(F)(F)F` (stereo not drawn), the result in assay [1], in [2], in [3], in assay [4], in assay [5] and in assay [6] was inactive. For the same compound, the result in assay [7], in [8], in assay [9] and in assay [10] was inactive. Moreover, the AC50 in assay [3] was 1.45 µM (active); in [10], 220 nM (active).

Turning to `O=C(O)C=CC(F)(C(F)(F)F)C(F)(F)F`, the result in assay [1], in [2], in assay [3], in [4], in assay [5] and in [6] was inactive. Further, the result in [7], in assay [8], in [9] and in assay [10] was inactive.

As to `OCC(F)(F)OC(F)(F)C(F)(F)OC(F)(F)CO`, the outcome in assay [1], in assay [2], in assay [3], in [4], in assay [5] and in [6] was inactive. Moreover, the result in [7], in [8], in assay [9] and in assay [10] was inactive. The AC50 in [10] was 334 nM (active).

Regarding `COP(=O)(CCC(=O)NCO)OC`, the outcome in assay [1], in [2], in assay [3], in assay [4], in assay [5] and in [7] was inactive. In assay [9], the outcome was inactive.

On to `O=C(O)C(F)(F)C(F)(F)C(=O)O`, for which the outcome in assay [1], in [2], in [3], in assay [4], in [5] and in [6] was inactive. For the same compound, the outcome in assay [7], in [8], in assay [9] and in assay [10] was inactive.

Turning to `O=S(=O)(F)C(F)(F)C(F)(F)C(F)(F)C(F)(F)C(F)(F)C(F)(F)C(F)(F)C(F)(F)F`, the result in assay [1], in [2], in assay [3], in assay [4], in assay [5] and in assay [6] was inactive. The outcome in assay [7], in [8], in assay [9] and in assay [10] was inactive.

For `OCC(F)(F)OC(F)(F)C(F)(F)OC(F)(F)C(F)(F)OC(F)(F)F`, the result in [1], in [2], in [3], in [4], in assay [5] and in [6] was inactive. Besides, the outcome in assay [7] and in assay [9] was inactive. The AC50 was 47.7 µM (active) in assay [6]; 19.2 µM (active) in assay [7]; 7.58 µM (active) and 49.2 µM (active) in assay [8]; 26.6 µM (active) and 47.5 µM (active) in [10].

Regarding `O=C(O)C(F)(F)OC(F)(F)C(F)(F)OC(F)(F)C(=O)O`, the result in [1], in [2], in [3], in assay [4], in assay [5] and in assay [6] was inactive. Also, the outcome in [7], in [8], in assay [9] and in [10] was inactive.

As for `NC(=O)C(F)(F)C(F)(F)F`, the outcome in assay [1], in [2], in assay [3], in [4], in [5] and in assay [6] was inactive. Further, the outcome in [7], in [8], in [9] and in assay [10] was inactive.

With `CC(O)C(F)(F)C(F)(F)F` (stereo not drawn), the result in assay [1], in assay [2], in assay [3], in assay [4], in assay [5] and in assay [6] was inactive. For the same compound, the result in assay [7], in assay [8], in assay [9] and in assay [10] was inactive. For the same compound, in [8], the AC50 was 2.17 µM (active).

For `FC(F)(F)C(F)(C(F)(F)F)C(F)(F)C(F)(F)CC1CO1` (stereo not drawn), the outcome in assay [1], in [2], in [3], in assay [4], in assay [5] and in assay [6] was inactive. For the same compound, the result in assay [7], in assay [8], in [9] and in assay [10] was inactive. Also, the AC50 in assay [9] was 319 nM (active).

Regarding `C=CC(=O)OCC(F)(F)C(F)F`, the result in [1], in assay [2], in assay [3], in assay [4], in assay [6] and in [10] was inactive. In addition, the AC50 was 40.7 µM (active) and 41.8 µM (active) in [5]; 30 µM (active) in [6]; 43.5 µM (active) and 29.6 µM (active) in [7]; 21.6 µM (active) and 23.6 µM (active) in assay [8]; 5.95 µM (active) and 20.8 µM (active) in assay [9].

Regarding `OCC(F)(F)OC(F)(F)C(F)(F)OC(F)(F)C(F)(F)OC(F)(F)CO`, the outcome in [1], in assay [2], in assay [3], in [4], in [6] and in assay [7] was inactive. The outcome in assay [8], in assay [9] and in [10] was inactive. Moreover, the AC50 in assay [5] was 30 µM (active) and 23.7 µM (active); in [7], 33.8 µM (active); in assay [8], 30 µM (active); in [9], 8460 nM (active).

For `COC(=O)C(F)(F)C(F)(F)OC(F)(C(F)(F)F)C(F)(F)OC(F)=C(F)F` (stereo not drawn), the result in [1], in [2], in assay [3], in assay [4], in [5] and in assay [6] was inactive. In addition, the result in assay [7], in assay [8], in assay [9] and in assay [10] was inactive.

A word on the AC50: it is the concentration giving half of the maximal activity seen.
